In PubChem BioAssay AID1016 (Sanford-Burnham Center for Chemical Genomics, 2008):
The campaign covered roughly 200,000 compounds. About 330 (0.17%) were called active. The sample holds actives, similar compounds and a random draw of the others, so the mix is not that of the screen.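 The calls were made as follows: active = activation factor of 2 or more at 20 µM, a signal rise over negative controls twice the positive control's; inactive = the rest.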

These compounds were tested on alkaline phosphatase, intestinal [Bos taurus] (assay: IAP enzyme activity enhancers – biochemical, bovine IAP, CDP-star luminescence, primary screen (AID 1016)). Conditions: purified bovine IAP, 30 min, at 20 µM, stronger effect = higher value, fold of DMSO-control signal, blank-subtracted.

Activation factor, inactive:
O=C(O)c1n[nH]nc1-c1ccccc1 0.9
Cc1ccc(C(=O)Nc2sc(Cc3ccc4c(c3)OCO4)c(C)c2C(N)=O)cc1 0.9
O=C(O)c1cccc(N=NN2CCCCCC2)c1 1.1
Cc1ccc(S(=O)(=O)N(C)C)cc1NC(=O)/C=C/c1cccs1 0.9
NS(=O)(=O)c1ccc(NC(=O)COC(=O)c2ccco2)cc1 1
CN(CCc1ccccn1)C(=O)CCC1CCCN(Cc2ccccc2OC(F)F)C1 (configuration not stated) 1.1
Cc1ccccc1C1=NC(C(F)(F)F)(C(F)(F)F)c2c(n(-c3ccc(F)cc3)c(=O)[nH]c2=O)N1 0.9
CCOc1cc(NC(=S)NCc2ccco2)c(OCC)cc1NC(=O)c1ccco1 1
COc1ccc(/C=N/n2c(C)cc(C)cc2=O)cc1 1.2
Cc1ccc(-n2cnc3ncnc(-c4ccccc4)c32)cc1 1.1
C/C(=C\c1ccco1)CN1CCC(N2CCC(C(=O)N3CCOCC3)CC2)CC1 1.1
COc1ccc(/C=C/C(=O)NC(=S)NN2CCCCC2c2cccnc2)cc1 (configuration not stated) 0.7
CC(Sc1nc(-c2ccccc2)cc(C(F)(F)F)n1)C(=O)Nc1ccc2c(c1)OCO2 (configuration not stated) 0.9
Cc1ccc(Cl)c(NC(=O)CN(C)CC(=O)Nc2ccc(F)c(F)c2F)c1Cl 1.3
COCCCNC(=O)Cn1cc(/C=C(\C#N)C(=O)N2CCN(c3ccccc3)CC2)c2ccccc21 1
CC(=O)Nc1ccc(NC(=O)CSCc2cnn(-c3ccccc3)c2-n2cccc2)cc1 0.6
Cc1cc(/C=C2/C(=N)N3C(=NC2=O)SN=C3S(C)(=O)=O)c(C)n1-c1ccccc1 1.1
O=S(=O)(NCC1CCCO1)c1cnc(Cl)c(Cl)c1 (configuration not stated) 1
COc1ccccc1N1CCN(c2ccc([N+](=O)[O-])nc2)CC1 1
COc1cc(C(O)c2nc3ccccc3n2C)cc(OC)c1OC (configuration not stated) 1
CCNS(=O)(=O)c1ccc(NC(=O)Nc2cccc(C(F)(F)F)c2)cc1 0.6
Cc1cccc(CSc2nnc(C)c(=O)n2N)c1 1.1
O=C(NN1C(=O)C2C3C=CC(O3)C2C1=O)c1ccncc1 (configuration not stated) 0.8
O=C1c2ccccc2NC(c2ccccc2O)N1NS(=O)(=O)c1ccccc1 (configuration not stated) 1
Cc1ccccc1NC(=O)c1ccc(COc2ccc3c(C)cc(=O)oc3c2)cc1 1
O=[N+]([O-])c1ccc2c(c1)C(N1CCOCC1)/C(=C/C1(O)CCCCC1)O2 (configuration not stated) 1.1
CCOC(=O)NN1C(=O)c2ccccc2NC1c1ccccc1O (configuration not stated) 1
CC(=O)Nc1ccccc1OC(=O)N1CCOCC1 0.9
CC(NC(=S)Nc1ccc(OC(F)F)cc1)c1ccc(F)cc1 (configuration not stated) 0.8
COc1ccc(-c2nc(N)sc2C2(O)C(=O)Nc3c(Br)cc(F)cc32)cc1OC (configuration not stated) 1
N#C/C(=C/c1cccc([N+](=O)[O-])c1)c1nnc2n1CCCCC2 0.5
O=C1Nc2ccc([N+](=O)[O-])cc2C1=Nc1cccc(CO)c1 0.9
O=C(CCCn1c(=O)c2sccc2n(CC(=O)NCC2CCCO2)c1=O)NCc1ccco1 (configuration not stated) 1
COc1cccc(-c2ccc(C#N)c(SCC(=O)NCCc3ccc(Cl)cc3)n2)c1 0.8
Cc1cc(C)nc(-n2ncc3c2CC(c2ccc(C(C)C)cc2)CC3=O)n1 (configuration not stated) 0.8
COc1cc(NC(=S)NCc2ccc(S(N)(=O)=O)cc2)cc(OC)c1 1
CCCNC(=S)N1CCCC(c2nc3ccccc3[nH]2)C1 (configuration not stated) 1.1
CC(=O)NCCC(=O)Nc1cc(S(=O)(=O)N2CCOCC2)ccc1N1CCOCC1 1
O=C1C2C3C=CC(C3)C2C(=O)N1c1ccc(-c2nc3ccccc3c(=O)o2)cc1 (configuration not stated) 1.1
CCCCC(CC)CNC(=O)C(=O)C1C(=O)Nc2ccccc21 (configuration not stated) 0.9
O=C(O)c1ccc2c3c(cccc13)C(=O)N(OS(=O)(=O)c1ccccc1)C2=O 1.3
O=[N+]([O-])c1cc(S(=O)(=O)Nc2cccc(Cl)c2)ccc1N=Nc1c(O)[nH]c2ccccc12 0.8
COc1ccccc1NC(=O)CN1CCN(S(=O)(=O)c2ccc(Br)cc2)CC1 1
CC1(C)Cc2cccc(OCC(=O)N3CCN(c4ccc([N+](=O)[O-])cc4)CC3)c2O1 0.9
CC(=O)NC1=NN(C(C)=O)C(C)(c2ccc(C)cc2)S1 (configuration not stated) 0.9
C/C(CC(=O)Nc1cccc(C(F)(F)F)c1)=N\NC(=O)C(=O)NCC(C)C 1.3
CN(C)S(=O)(=O)Oc1ccccc1C(=O)Nc1ccccc1Cl 0.9
COc1cccc(N(Cc2nnc3n2CCCCC3)C(=O)Nc2ccccc2F)c1 1.1
O=C(Nc1cccn(Cc2ccccc2Cl)c1=O)NC1CCCCC1 1
CN(c1ccccc1)S(=O)(=O)c1cccc(NC(=O)Cc2c(F)cccc2Cl)c1 0.9
CCc1ccc(C2C(C#N)=C(N)N(N3CCOCC3)C3=C2C(=O)CC(C)(C)C3)s1 (configuration not stated) 1
COc1ccc(-c2nc3cnccn3c2NC(C)(C)CC(C)(C)C)cc1O 1.2
Cc1cc(Br)ccc1SCC(=O)OCC(=O)NCc1ccc2c(c1)OCO2 0.8
Cc1c(NC(=O)CCC2CCCCC2)cc(C(=O)N2CCOCC2)cc1[N+](=O)[O-] 0.9
CCOc1ccc(C(O)Cc2nc3ccccc3n2C)cc1 (configuration not stated) 0.8
O=C(Nc1cc(S(=O)(=O)N2CCOCC2)ccc1Cl)c1cc(=O)c2ccccc2o1 1.3
Cc1ccc2[nH]c(=O)c(CN3CCCCC3)c(-c3ccccc3)c2c1 1.1
CCc1ccc(Nc2nnc(SCC(=O)c3ccc4c(c3)NC(=O)CO4)s2)cc1 1.2
Cc1[nH]nc(SCC(=O)NCC(C)C)c1[N+](=O)[O-] 1.2
O=C(Nc1nnc(C2CC2)s1)C1=NN(C2CCS(=O)(=O)C2)C(=O)CC1 (configuration not stated) 1

Activation factor, active:
O=C(Oc1ccc2c(c1)CCC2)N1CCOCC1 2.4
COc1ccccc1NC1=NC(c2ccc(Cl)cc2)N=C(N)N1 (configuration not stated) 2.7
